Results from the supplement of paper PMC12350171.
Where a name gives a salt, the structure may show the parent alone.

Test system: S. enterica typhimurium WT
Test: growth AUC normalised to DMSO control (median) (fraction of control); higher = less growth inhibition, active = hit call of the paper
Details: 20 µM;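 active = normalised median growth AUC below 0.1 of DMSO control; inactive = AUC 0.1 or higher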
How it was run: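 After two overnight anaerobic passages, strains were inoculated at OD578 0.01 into mGAM in 96-well plates containing approved-drug library compounds at 20 μM and 1% DMSO. Growth was followed by reading OD578 hourly for 24 h within an anaerobic incubator. Area under the curve, taken by the trapezoidal rule up to the start of stationary phase, was normalised to same-plate vehicle wells, and the median of three biological replicates is listed.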
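Note: active when median AUC fell below 0.1.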

Row | Structure (SMILES) | growth AUC normalised to DMSO control
1 | Cc1ccc(S(=O)(=O)NC(=O)NN2CC3CCCC3C2)cc1 (stereo not given) [Gliclazide] | 1 (inactive)
2 | O=c1[nH]cc(F)c(=O)[nH]1 [5-fluorouracil] | 0.809 (inactive)
3 | COC(=O)C1=C(C)NC(C)=C(C(=O)OC)C1c1ccccc1[N+](=O)[O-] [Nifedipine] | 1.01 (inactive)
4 | COc1ccc(CN(CCN(C)C)c2ccccn2)cc1 [Pyrilamine maleate] | 0.993 (inactive)
5 | Cc1c(Cl)cccc1Nc1ccccc1C(=O)O [Tolfenamic acid] | 1.02 (inactive)
6 | C[C@@](Cc1ccc(O)c(O)c1)(NN)C(=O)O [Carbidopa] | 1 (inactive)
7 | CCN(CC)CCCC(C)Nc1ccnc2cc(Cl)ccc12 (stereo not given) [Chloroquine diphosphate] | 1 (inactive)
8 | c1ccc(-c2ccc(C(c3ccccc3)n3ccnc3)cc2)cc1 (stereo not given) [Bifonazole] | 0.999 (inactive)
9 | C[C@H](CS)C(=O)N1CCC[C@H]1C(=O)O [Captopril] | 0.991 (inactive)
10 | Nc1ccc(C(=O)NCC(=O)O)cc1 [Aminohippuric acid] | 1.01 (inactive)
11 | CC(C(=O)O)c1ccc(N2Cc3ccccc3C2=O)cc1 (stereo not given) [Indoprofen] | 0.993 (inactive)
12 | CO[C@@]1(NC(=O)Cc2cccs2)C(=O)N2C(C(=O)O)=C(COC(N)=O)CS[C@@H]21 [Cefoxitin sodium salt] | 0.00954 (active)
13 | CN1CCN(CCCN2c3ccccc3Sc3ccc(C(F)(F)F)cc32)CC1 [Trifluoperazine dihydrochloride] | 1.02 (inactive)
14 | CN(C)CCOc1ccc(/C(=C(/CCCl)c2ccccc2)c2ccccc2)cc1 [Toremifene] | 1.02 (inactive)
15 | O=C1Nc2ccc(Cl)cc2[C@@](C#CC2CC2)(C(F)(F)F)O1 [Efavirenz] | 1 (inactive)
16 | CO[C@@H]1[C@@H](O[C@@H]2O[C@H](C)[C@@H](O[C@H]3C[C@@](C)(O)[C@@H](OC(=O)CC(C)C)[C@H](C)O3)[C@H](N(C)C)[C@H]2O)[C@@H](CC=O)C[C@@H](C)[C@@H](O)/C=C/C=C/C[C@@H](C)OC(=O)C[C@H]1OC(C)=O [Josamycin] | 0.967 (inactive)
17 | O=C(NCCNCC(O)COc1ccc(O)cc1)N1CCOCC1 (stereo not given) [Xamoterol hemifumarate] | 1.01 (inactive)
18 | CCN(CC)CCCC(C)Nc1c2ccc(Cl)cc2nc2ccc(OC)cc12 (stereo not given) [Quinacrine dihydrochloride hydrate] | 0.99 (inactive)
19 | C[C@H]1C[C@H]2[C@@H]3CCC4=CC(=O)C=C[C@]4(C)[C@@]3(F)[C@@H](O)C[C@]2(C)[C@@]1(O)C(=O)CO [Betamethasone] | 1 (inactive)
20 | CCCCC(CC)CNC(=N)NC(=N)NCCCCCCNC(=N)NC(=N)NCC(CC)CCCC (stereo not given) [Alexidine dihydrochloride] | 0.977 (inactive)

Row | Structure (SMILES) | growth AUC normalised to DMSO control
21 | COc1ccc(C(=O)NCc2cccnc2)cc1C(=O)NCc1cccnc1 [Picotamide monohydrate] | 0.995 (inactive)
22 | C[C@@H](c1ncncc1F)[C@](O)(Cn1cncn1)c1ccc(F)cc1F [Voriconazole] | 1 (inactive)
23 | NCC[C@H](O)C(=O)N[C@@H]1C[C@H](N)[C@@H](O[C@H]2O[C@H](CN)[C@@H](O)[C@H](O)[C@H]2O)[C@H](O)[C@H]1O[C@H]1O[C@H](CO)[C@@H](O)[C@H](N)[C@H]1O [Amikacin hydrate] | 1 (inactive)
24 | CO[C@H]1/C=C/O[C@@]2(C)Oc3c(C)c(O)c4c(O)c(c(/C=N/N5CCN(C)CC5)c(O)c4c3C2=O)NC(=O)/C(C)=C\C=C\[C@H](C)[C@H](O)[C@@H](C)[C@@H](O)[C@@H](C)[C@H](OC(C)=O)[C@@H]1C [Rifampicin] | 0.523 (inactive)
25 | CC(C)NCC(O)COc1cccc2[nH]ccc12 (stereo not given) [Pindolol] | 1 (inactive)
26 | NCCCC[C@H](N[C@@H](CCc1ccccc1)C(=O)O)C(=O)N1CCC[C@H]1C(=O)O [Lisinopril] | 1.01 (inactive)
27 | Cc1cccc(Nc2ccccc2C(=O)O)c1C [Mefenamic acid] | 0.985 (inactive)
28 | CN(C)CCC(c1ccccc1)c1ccccn1 (stereo not given) [Pheniramine maleate] | 0.999 (inactive)
29 | COc1cc(-c2ccc(=O)[nH]n2)ccc1OC(F)F [Zardaverine] | 0.995 (inactive)
30 | CCOc1ccc2c(c1)C(C)=CC(C)(C)N2 [Ethoxyquin] | 1.01 (inactive)
31 | CN1CCCCC1CCN1c2ccccc2Sc2ccc([S+](C)[O-])cc21 (stereo not given) [Mesoridazine besylate] | 0.997 (inactive)
32 | CC(C)NCC(O)c1ccc(O)c(O)c1 (single isomer, unassigned; (-)) [(-) Isoproterenol hydrochloride] | 1 (inactive)
33 | CO/N=C(\C(=O)N[C@@H]1C(=O)N2C(C(=O)O)=C(C[N+]3(C)CCCC3)CS[C@H]12)c1csc(N)n1 [Cefepime hydrochloride] | 0.00386 (active)
34 | N=C(N)N1CCc2ccccc2C1 [Debrisoquin sulfate] | 1 (inactive)
35 | CC(=O)O[C@]1(C(C)=O)CC[C@H]2[C@@H]3C=C(C)C4=CC(=O)CC[C@]4(C)[C@H]3CC[C@@]21C [Megestrol acetate] | 1.01 (inactive)
36 | N=C(N=C(N)N)N1CCOCC1 [Moroxidine hydrochloride] | 1.01 (inactive)
37 | c1ccc2[nH]c(-c3cscn3)nc2c1 [Tiabendazole] | 1 (inactive)
38 | CN(C)[C@@H]1C(=O)C(C(N)=O)=C(O)[C@@]2(O)C(=O)C3=C(O)c4c(O)ccc(Cl)c4[C@@H](O)[C@H]3C[C@@H]12 [Demeclocycline hydrochloride] | 0.00782 (active)
39 | COc1c2occc2c(OC)c2c(=O)cc(C)oc12 [Khellin] | 1.02 (inactive)
40 | CN1CCN(C(c2ccccc2)c2ccccc2)CC1 [Cyclizine hydrochloride] | 1.01 (inactive)
